The results in this text go back to PubChem BioAssay AID504607 (Sanford-Burnham Center for Chemical Genomics, 2011).

Out of some 6,200 compounds screened, about 4,800 (77%) were called active.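 How the source made its calls: active means mean inhibition at 8 µM reaching about 37%, which flags the compound as non-specific (limit read from the data); inactive means the rest.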 The set was probably picked from earlier hits. Only a sample is shown.

The assay is described as follows: full-length luciferase signal inhibition, confirmation, counter-screen for Mdm2/MdmX interaction inhibitor project, cell-based, single concentration, SaOS-2 (AID 504607).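 Further: p53-null SaOS-2 cells with luciferase driven by a doxycycline-inducible promoter; compound on cells about two nights before reading with doxycycline added after day one.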 To be noted: SaOS-2 full-length luciferase counterscreen, luminescence; at 8 µM; active compounds read high. In general terms: A counterscreen serves to expose hits that act by an unwanted route or on another target.
Broadly, the inhibition is the relative decrease from the control value, in per cent. Take `CC1(C)CCSC(/C=C/c2ccccc2)=N1`: the inhibition is 30.5% (inactive). Then `OCCCNc1nccc(-c2cc(Nc3cccc(Cl)c3)ncn2)n1`, with 53.2% (active). Then `Cc1noc(C)c1-c1ccc2ncnc(NC(C)c3ccco3)c2c1` (stereo not given), with 59.8% (active); and `Nc1nonc1-c1nc2ccccc2n1Cc1ccc(F)cc1`, with 71.9% (active); and `Cc1cc(NC(=O)/C=C/C(=O)N(c2ccccc2C)C(C(=O)NC2CCCC2)c2ccc(F)cc2)no1` (stereo not given), with 28.7% (inactive). Then `Cc1ccc(C(=O)Nc2sc(Cc3ccc4c(c3)OCO4)c(C)c2C(N)=O)cc1`, with 89.9% (active); and `COc1ccc2sc(-c3ccc(S(C)(=O)=O)cc3)c(C#Cc3cncn3C)c2c1`, with 44.8% (active); and `O=C(Nc1ccccc1Cl)/C(Cl)=C(\Cl)S(=O)c1ccccc1` (stereo not given), with 1.94% (inactive). Take `Cc1ccc(N(Cc2cc(=O)[nH]c3ccccc23)C(=O)CCl)cc1`: the inhibition was 25.3% (inactive). Then `CC(=O)Nc1ccc(NC(=O)C(C)OC(=O)c2ccccc2C(=O)c2ccc(Cl)c([N+](=O)[O-])c2)cc1` (stereo not given), with 52.9% (active). Then `CCN1/C(=C\c2ccc3ccccc3[n+]2CC)Sc2cc(C)ccc21`, with 25% (inactive). As for `Cc1ccc(-c2csc(NC3OC(=O)c4ccccc43)n2)cc1` (stereo not given), the figure is 23.7% (inactive).

For the compound `CCCCC(O)(CCCC)C(=O)NN(C(=O)CCl)c1ccccc1`, the inhibition is 34% (inactive).

As for `CCNC(=O)c1c(O)c2cccc3c2n(c1=O)CC3`, the inhibition is 22.6% (inactive). Then `COc1ccc(-c2n[nH]c(C)c2-c2ccc(OC)c(OC)c2)c(O)c1`, with 53.7% (active). Then `Nc1nc(CC(=O)CSc2ccc(Cl)cc2)nc(Nc2ccc(F)cc2)n1`, with 29.2% (inactive); and `CCc1ccc(CNC(=O)C2CCN(c3nnc(C)c4c(C)n(-c5ccc(C)cc5)nc34)CC2)cc1`, with 23.7% (inactive); and `COc1ccc(CNc2nc(NCc3ccc(OC)cc3)c3ncn(C4CCCC4)c3n2)cc1`, with 73% (active).

For the compound `COc1cc(SC)ccc1C(=O)Nc1nc(C)cs1`, the inhibition is 43.3% (active). As for `Cn1c(=O)n(C)c2cc(C(=O)Nc3ccc4c(c3)OCO4)ccc21`, the figure is 56.6% (active); as for `Cc1cc(C(=O)COc2ccccc2[N+](=O)[O-])c(C)n1-c1cccc(S(=O)(=O)N2CCOCC2)c1`, 89.8% (active); as for `COc1ccc(C(CCN(Cc2ccc(OC)c(OC)c2)C(=O)CCl)c2ccccc2)cc1` (stereo not given), 58.4% (active). Then `COc1ccc2cc1Oc1ccc(cc1)C[C@H]1c3cc(c(OC)cc3CCN1C)Oc1c(O)c(OC)cc3c1[C@H](C2)N(C)CC3`, with 51.1% (active). As for `COCCCNc1nc2c(-c3cccc(C)c3)nnn2c2ccc(Cl)cc12`, the figure is 54.2% (active); as for `O=S(=O)([N-]c1nc2ccccc2nc1-[n+]1ccc(Cc2ccccc2)cc1)c1ccc(Br)s1`, 56.5% (active); as for `COc1ccc(C2CC(c3ccccc3)=NN2C(=O)c2ccc(Cl)c([N+](=O)[O-])c2)cc1` (stereo not given), 62.6% (active). In the case of `COc1ccc(Nc2oc(-c3ccccc3Cl)nc2C#N)cc1`, the inhibition was 79% (active). Take `CC[C@]1(C(=O)OC)[C@H]2C(=O)N(Cc3ccccc3)C(=O)[C@H]2[C@H]2CN=C(SCc3ccccc3)N21`: the inhibition was 35.8% (inactive). Turning to `COc1ccc(-c2cn[nH]c2-c2ccc(OC)cc2)cc1`, the inhibition was 35.1% (inactive).

With `Cc1nc(/N=C(\N)NC(=O)NC2CCCCC2)nc2ccccc12`, the inhibition was 34.4% (inactive). As to `COc1ccc(-c2nc(-c3ccccc3)no2)c(OC)c1`, the inhibition is 95.8% (active). In the case of `COc1cc(NC(=O)c2ccccc2NS(=O)(=O)c2ccc(Cl)s2)cc(OC)c1`, the inhibition was 40.5% (active). Then `Cc1ccc(-c2nn(C(C)(C)C)c3ncnc(N)c23)cc1`, with 30.7% (inactive).

As to `CNC[C@H](CC1CCCCC1)NC[C@H](NCCC1CCCC1)[C@H](C)O`, the inhibition was 30.2% (inactive). For the compound `O=C(NC(=O)c1ccccc1N1CCCCC1)Nc1ccc(Br)cc1`, the inhibition is 86.3% (active).

`COc1cc(N=Cc2c(O)[nH]c3ccccc23)cc(OC)c1OC`: the inhibition was 47% (active). Then `Cc1ccc(C)c(N2CCN(C(=O)CCCCCn3c(=S)[nH]c4ccc(N5CCOCC5)cc4c3=O)CC2)c1`, with 60.1% (active); and `N=c1n(CCc2ccccc2)c2ccccc2n1Cc1ccccc1F`, with 69.7% (active). `Cn1cc([N+](=O)[O-])c(C(=O)Nc2cnn(Cc3ccc(F)cc3)c2)n1`: the inhibition is 74.9% (active). As for `CCc1ccc2c(c1)C1(NN=C(c3ccccc3)S1)C(=O)N2` (stereo not given), the inhibition is 40.3% (active). Then `COc1cccc(-c2nnc(NC(=O)c3ccc(S(=O)(=O)N(CC(C)C)CC(C)C)cc3)o2)c1`, with 24.3% (inactive); and `Clc1ccc2c(c1)C1=C(C(c3ccncc3)O2)C(c2ccc(Br)cc2)n2ncnc2N1` (stereo not given), with 67.2% (active).

With `CC1CCCCC1NC(=O)/C(C#N)=C/C=C/c1ccccc1[N+](=O)[O-]` (stereo not given), the inhibition was 57.2% (active). Then `COc1cccc(/C=N/Nc2cc(C)nc(-c3ccccc3O)n2)c1O`, with 55.6% (active); and `CC[n+]1cc(C)ccc1/C=C/c1ccc(N(C)C)cc1`, with 37.8% (active). As for `CCOC(=O)/C(=C\c1ccc([N+](=O)[O-])cc1)C(=O)c1cc(C(C)=O)c(Nc2ccccc2)s1`, the figure is 50.6% (active); as for `COc1cc(NC(=O)c2cncc(-c3ccc(C#N)cc3)c2)cc(C(=O)Nc2cccc(C(F)(F)F)c2)c1`, 21.1% (inactive); as for `O=C(CN1C(=O)c2ccccc2S1(=O)=O)N1CCc2ccccc21`, 15.9% (inactive). Then `CC(=O)/C(=N\Nc1ccc(Cl)cc1Cl)Sc1cccc2cccnc12`, with 19.1% (inactive). Consider `c1ccc(C2CCC(N3CCC(N4CCCCC4)CC3)CC2)cc1` (stereo not given), for which the inhibition is 38.2% (active).

Consider `CCOC(=O)Nc1ccc2c(c1)N(C(=O)CCCl)c1ccccc1[S@]2=O`, for which the inhibition was 54% (active). For the compound `COc1ccc(/C=C2\SC(=S)N(CCC(=O)Nc3ccccn3)C2=O)cc1OC`, the inhibition is 72.7% (active). Regarding `CC(=O)Nc1nc(C)c(-c2csc(Nc3ccc(S(N)(=O)=O)cc3)n2)s1`, the inhibition is 31.7% (inactive). Then `COc1c(C)c2c(c(O)c1C/C=C(\C)CCC(=O)O)C(=O)OC2`, with 22.9% (inactive); and `CCn1cc(CN2CCC(C(=O)Nc3cccc(-c4cccc(Cl)c4)c3)CC2)c(C)n1`, with 74.2% (active).
